From PubChem BioAssay AID1259343 (VanderVen Lab, College of Veterinary Medicine, Cornell …, 2017)
About 2,900 (47%) of roughly 6,200 compounds were called active. So high a share suggests a set chosen from earlier hits. The list shows a part of the results. Values without a mark were called inactive. Rule as the data show it: active = inhibition above about 50%; inactive = the rest.

Test: Mycobacterium tuberculosis growth inhibition, primary screen (AID 1259343)
Settings: inhibition: at 10 µM, active compounds read high; outcome: 10 uM
For `CNC(=S)Nc1ccc(Nc2ccccc2OC)cc1`, the inhibition was 72.1% (active).
With `Cc1cccc(Nc2nnc(-c3ccncc3)o2)c1` the inhibition was -7.46%.
For `O=C(NCCCc1ccccc1)c1cc(=O)c(OCc2ccc(F)cc2)co1`, the inhibition was 99.9% (active).
`N#Cc1ccc(CSc2nnc(-c3ccccc3)o2)cc1` showed an inhibition of -28.8%.
With `Clc1ccc2nc(Cl)c3nnnn3c2c1` the inhibition was 102% (active).
With `Cc1ccc(C2CC2C(=O)NC(C)c2nc(C3CCCC3)no2)s1` (centres undefined) the inhibition was 29.8%.
For `Oc1c(-c2ccccn2)sc2ccccc12`, the inhibition was 90.9% (active).
`CCS(=O)(=O)c1ccc(NC(=O)Cc2ccc(Cl)c(Cl)c2)cc1` showed an inhibition of 41.3%.
For `O=C(Nc1ccc(N2CCc3ccccc32)cc1)C1CCOC1` (centres undefined), the inhibition was 74.7% (active).
In the case of `Cc1nc(CNS(=O)(=O)c2c(C)c(C)c(C)c(C)c2C)cs1`, the inhibition is reported as 6.48%.
With `O=c1oc2ccccc2c(O)c1C(c1ccc2c(c1)OCO2)c1c(O)c2ccccc2oc1=O` the inhibition was 54.4% (active).
For `Cc1cccc(OCCN(C)C(=O)/C=C/c2ccc3c(c2)OCO3)c1`, the inhibition was 34.9%.
With `O=C(N/N=C(\CC(=O)c1cccs1)C(F)(F)F)c1cccc(Br)c1` the inhibition was 103% (active).
With `O=C(CCCCl)Nc1nc(-c2ccc(F)cc2)cs1` the inhibition was 12.9%.
With `O=[N+]([O-])c1nn(-c2ccc3c(c2)OCCO3)n(O)c1=NC1CCCCCC1` the inhibition was 62.8% (active).
With `COCCNc1ncnc2c1c(-c1ccccc1)cn2-c1cccc(Cl)c1` the inhibition was 42.5%.
For `COC(=O)c1ccc(CSc2n[nH]c(=S)s2)o1`, the inhibition was “inactive”.
With `CC(C)(C)n1ncc(NCC2CCCc3ccccc32)c(Cl)c1=O` (centres undefined) the inhibition was 22.4%.
Work on `O=S(=O)(Nc1cnc(Br)cn1)c1cccc(Cl)c1` yielded an inhibition of 10.2%.
In the case of `Oc1ccc(C=Cc2ccncc2)cc1`, the inhibition is reported as 37.5%.
In the case of `COc1cc(-c2cccc(O)c2)ncn1`, the inhibition is reported as 93.2% (active).
With `CCc1cc(=O)[nH]c(-n2nc(C)cc2N)n1` the inhibition was 83.4% (active).
With `O=C(CN1CCc2ccccc2C1)NCC1CCN(c2ccccc2)C1` (centres undefined) the inhibition was 91.3% (active).
With `Cc1ccccc1N1CCN(Cc2cc(C#CCO)cs2)C(C)C1` (centres undefined) the inhibition was -56.2%.
With `COc1ccc(-n2nnnc2SCc2ccc(C#N)cc2)cc1` the inhibition was 82.8% (active).
In the case of `CC(C)Cc1noc(-c2ccc(-c3ccc4c(c3)OCCO4)nc2)n1`, the inhibition is reported as 3.86%.
`c1cnn(-c2cncc(NCC3CCCCCCC3)n2)c1` gave an inhibition of 49.9%.
For `OCCNc1nc(-c2ccccc2)c2cc(Br)ccc2n1`, the inhibition was 3.07%.
Work on `CCN(CC)C(=O)N1CCN(c2ccc(Nc3ccnc4cc5ccccc5cc34)cc2)CC1` yielded an inhibition of -24.5%.
With `C=CCN(c1ccccc1)S(=O)(=O)c1ccc(Br)cc1Cl` the inhibition was 27.3%.
For `FC(F)(F)c1ccccc1Oc1ccc2c(C3CC3)noc2n1`, the inhibition was 92.9% (active).
`CC(C)c1cc(C(=O)NCc2nc(Cc3cccs3)no2)n(C)n1` gave an inhibition of 13.7%.
With `COc1cccc(-c2ccccc2NC(=O)C2CCN(CC3CC=CCC3)CC2)c1` (centres undefined) the inhibition was 84% (active).
Compound `O=C(CCSc1ccc(C(F)(F)F)cn1)Nc1c(Cl)cccc1Cl` has an inhibition of 20.9%.
`COc1cccc(C2=NN(C(C)=O)C(C(=O)N(CC(C)C)CC(C)C)O2)c1` (centres undefined) gave an inhibition of -4.2%.
For `CS(=O)(=O)Nc1c(Cl)c(Cl)c(Cl)c(Cl)c1Cl`, the inhibition was 84% (active).
Compound `CC(NC(=O)C/C=C/c1cccc(F)c1)C(O)Cc1ccccc1` (centres undefined) has an inhibition of 15.7%.
With `N#Cc1ccc(CNc2ccc(F)cc2Cl)cc1` the inhibition was -56.2%.
For `CC(C)(C)c1nnc2sc(SCC(=O)NCC3CCCCC3)nn2c1=O`, the inhibition was 73.1% (active).
For `CC1Cc2ccccc2N1Sc1ccc([N+](=O)[O-])cc1` (centres undefined), the inhibition was 58.6% (active).
With `O=C(NS(=O)(=O)c1ccccc1F)c1ccc2c(c1)OCO2` the inhibition was 98.4% (active).
With `N#Cc1ncn(Cc2nc3scc(-c4ccc(Br)cc4)c3c(=O)[nH]2)n1` the inhibition was 50.4% (active).
In the case of `Fc1ccc(Nc2nnc(-c3ccc(Br)s3)o2)c(F)c1`, the inhibition is reported as 87.9% (active).
`CCN(Cc1cccc(C(N)=O)c1)c1ccccc1C` gave an inhibition of 27.3%.
In the case of `CCOc1ccc2nc(CN3CCN(CC=C(C)C)C(CCO)C3)ccc2c1` (centres undefined), the inhibition is reported as “inactive”.
Work on `CC(=O)NCc1ccc(-c2nc(CCc3ccccc3)sc2C)s1` yielded an inhibition of 28%.
Work on `Oc1cccc(/C=N\Nc2cc(N3CCCC3)nc(N3CCCC3)n2)c1` yielded an inhibition of 14%.
`CN(C)c1ccccc1NC(=O)c1ccccc1OC(F)F` gave an inhibition of 23.1%.
In the case of `Cc1ccc(Nc2nc(-c3ccccc3)nc(Cl)c2N)cc1`, the inhibition is reported as 45.9%.
With `CCC(=O)Nc1cc(C)nn1-c1nc(C)c(C)c(=O)[nH]1` the inhibition was 99.7% (active).
With `CCOC(=O)CSc1ncnc2c1nnn2Cc1ccc(F)cc1` the inhibition was -18.2%.
For `Cc1cnn(C2CN(c3ccc(S(=O)(=O)C(F)(F)F)cc3)C2)c1`, the inhibition was 84.2% (active).
For `N#Cc1ccc(/C=C/C(=O)N2CCN(Cc3ccc(Br)s3)CC2)cc1`, the inhibition was 28.6%.
`C=C(Br)Cn1c(-c2cccs2)nc2ccccc21` gave an inhibition of 4.18%.
For `CCN1C(=Cc2ccc3cc(C)ccc3[n+]2CC)Sc2ccccc21`, the inhibition was 56.1% (active).
Work on `c1csc(-c2nc(COc3ccc4c(c3)CCC4)co2)c1` yielded an inhibition of -21.4%.
With `O=C(NCC1Cc2ccccc2O1)c1ccc(Cl)s1` (centres undefined) the inhibition was 53.1% (active).
Work on `CC1(C)CN(CC(=O)NCC(=O)N2CCCC2)c2cccc(Cl)c21` yielded an inhibition of -12.8%.
With `Cc1nc2c(OCc3cc(Cl)cc(Cl)c3)cccn2c1N(C)Cc1cccs1` the inhibition was 82.7% (active).
For `c1ccc2oc(CN3CCC(c4nc5ccccc5s4)CC3)nc2c1`, the inhibition was -16%.
In the case of `O=C(Cc1cc(-c2ccc(F)cc2F)on1)NCCc1ccccc1`, the inhibition is reported as 93.5% (active).
In the case of `O=C1N=C2OC=C(C(=O)Nc3ccc(-n4cccc4)cc3)N2CCN1`, the inhibition is reported as 89.4% (active).
With `Fc1cccc(CN2CCN(Cc3ccc(-c4cccnc4)cc3)CC2)c1` the inhibition was 46.7%.
In the case of `COc1cc(C)ccc1OCCCOc1ccc([N+](=O)[O-])cc1`, the inhibition is reported as 41.8%.
